Assay results published in PubChem BioAssay.
Active and inactive are the calls of the source.

How the values were obtained:
[1] = small molecules captured by biotinylated probe aFSTL3 – biochemical, small-molecule microarray, fluorescence 635/667, stem cell growth factor project, primary screen (AID 1064); settings: higher = more signal;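 note: measures binding of the biotinylated anti-FSTL3 antibody to printed compounds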
[2] = binders from COS7 lysate, DM2A8 probe, primary screen, torsin A project, cell lysate, small-molecule microarray, fluorescence 635/667 (AID 1065); settings: higher = more signal, COS7 lysate expressing mutant human TOR1A
[3] = small molecules captured by biotinylated probe aFGF2 – biochemical, small-molecule microarray, fluorescence 635/667, stem cell growth factor project, primary screen (AID 1067); settings: higher = more signal;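 note: measures binding of biotinylated aFGF2 protein to printed compounds on slides; z-score merges feature fluorescence and signal-to-noise across triplicate slides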
[4] = small molecules captured by biotinylated probe aFGF10 – biochemical, small-molecule microarray, fluorescence 635/667, stem cell growth factor project, primary screen (AID 1071); settings: higher = more signal;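 note: score merges 667 nm spot intensity and signal to noise from triplicate slides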
[5] = target: Neurogenic locus notch homolog protein 2 (Homo sapiens) (UniProt Q04721); assay: small molecules binding Notch2 protein – biochemical, small-molecule microarray, 635 nm fluorescence, stem cell growth factors, primary screen (AID 1073); settings: higher = more signal
[6] = target: Pro-neuregulin-1, membrane-bound isoform (Homo sapiens) (UniProt Q02297); assay: small molecules binding neuregulin-1 protein – biochemical, small-molecule microarray, fluorescence 635/667, psychiatric disease protein project, primary screen (AID 1075); settings: NRG1 binding, 635 nm fluorescence, higher = more signal;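 note: score combines 667 nm spot fluorescence with signal to noise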
[7] = test system: Neuregulin-1 EGF-like domain; assay: small molecules binding NRG1 EGF domain – biochemical, small-molecule microarray, 635 nm fluorescence, primary screen (AID 1081); settings: higher = more signal;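 note: binding of the protein to compounds printed on small-molecule microarray slides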
[8] = FRG1 expression reporter modulators in myotubes – cell-based, C2C12 myotubes, firefly/Renilla luciferase, luminescence, FRG1 inhibition for FSHD, primary screen (AID 1084); settings: FRG1 promoter luciferase, higher = more signal, called active from +8 up or from −8 down
[9] = small molecules captured by biotinylated probe aFST – biochemical, small-molecule microarray, fluorescence 635/667, stem cell growth factor project, primary screen (AID 1086); settings: higher = more signal;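 note: score merges 667 nm fluorescence with signal-to-noise of each printed compound spot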
[10] = binders of probe aHhip on microarray, primary screen, stem cell growth factor project, biochemical, small-molecule microarray, fluorescence 635/667 (AID 1087); settings: higher = more signal;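 note: score merges spot fluorescence at 667nm with spot signal to noise ratio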
[11] = test system: PRMT1 (protein arginine N-methyltransferase 1); assay: small molecules binding arginine methyltransferase PRMT1 – biochemical, small-molecule microarray, 635 nm fluorescence, primary screen (AID 1088); settings: higher = more signal;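 note: binding of Prmt1 protein to compounds spotted on small-molecule microarray slides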
[12] = growth effects on S. cerevisiae YJM789 – YJM789 clinical isolate, OD600, 24 h, basal, primary screen (AID 1089); settings: higher = more signal, called active from +8 up or from −8 down;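 note: growth of clinical yeast isolate S. cerevisiae YJM 789 seeded 1000 cells per well; test concentration not given here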
[13] = S. pombe growth modifiers, basal conditions – strain 972, OD600, 24 h, no modulator, primary screen (AID 1090);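 note: basal condition with compound alone and no growth modifier present; test concentration not given here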; settings: S. pombe 972 growth, higher = more signal, called active from +8 up or from −8 down
[14] = budding yeast growth modifiers under rapamycin – strain BY4716, OD600, 96 h, primary screen (AID 1091); note: test concentration not given here; settings: S. cerevisiae BY4716 + rapamycin, higher = more signal, called active from +8 up or from −8 down
[15] = target: Torsin-1A-interacting protein 2 (Homo sapiens) (UniProt Q8NFQ8); assay: small molecules binding lysate-expressed LULL1 – cell lysate, human LULL1 lysate, 635/667 nm fluorescence, primary screen (AID 1092); settings: small-molecule microarray, hLULL1 lysate binding, 635 nm fluorescence; higher = more signal;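 note: probe is lysate of COS7 cells overexpressing human LULL1; score merges per-feature 667 nm fluorescence with signal-to-noise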
[16] = optical density change of DRC41 E. coli – strain DRC41, OD650, 24 h, E. coli filamentation project, primary screen (AID 1093);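 note: MC1000 strain lacking acrAB efflux and sulA so SOS filamentation is blocked; test concentration not given here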; settings: E. coli DRC41 growth, higher = more signal, called active from +8 up or from −8 down
[17] = probe aLefty2 binding to arrayed compounds – biochemical, biotinylated probe, 635/667 nm fluorescence, primary screen (AID 1094); settings: small-molecule microarray, higher = more signal;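 note: score merges spot fluorescence near 667 nm with spot signal-to-noise ratio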
[18] = test system: Noggin (protein binding on small-molecule microarray); assay: small molecules binding Noggin protein – biochemical, 635/667 nm fluorescence, primary screen (AID 1095); settings: 635 nm fluorescence, higher = more signal;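 note: score merges 667 nm feature fluorescence with signal to noise over triplicate slides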
[19] = target: Neurogenic locus notch homolog protein 3 (Homo sapiens) (UniProt Q9UM47); assay: small molecules binding NOTCH3 protein – biochemical, 635/667 nm fluorescence, primary screen (AID 1096); settings: small-molecule microarray, 635 nm fluorescence, higher = more signal
[20] = probe aEGFR binding to arrayed compounds – biochemical, biotinylated probe, 635/667 nm fluorescence, primary screen (AID 1097); settings: small-molecule microarray, higher = more signal;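 note: probe is a biotinylated anti-EGFR antibody binding compounds printed on slides; score combines fluorescence near 667 nm and signal to noise of each spot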

Sequence of Neurogenic locus notch homolog protein 3 (Homo sapiens) (Q9UM47 whole entry, looked up): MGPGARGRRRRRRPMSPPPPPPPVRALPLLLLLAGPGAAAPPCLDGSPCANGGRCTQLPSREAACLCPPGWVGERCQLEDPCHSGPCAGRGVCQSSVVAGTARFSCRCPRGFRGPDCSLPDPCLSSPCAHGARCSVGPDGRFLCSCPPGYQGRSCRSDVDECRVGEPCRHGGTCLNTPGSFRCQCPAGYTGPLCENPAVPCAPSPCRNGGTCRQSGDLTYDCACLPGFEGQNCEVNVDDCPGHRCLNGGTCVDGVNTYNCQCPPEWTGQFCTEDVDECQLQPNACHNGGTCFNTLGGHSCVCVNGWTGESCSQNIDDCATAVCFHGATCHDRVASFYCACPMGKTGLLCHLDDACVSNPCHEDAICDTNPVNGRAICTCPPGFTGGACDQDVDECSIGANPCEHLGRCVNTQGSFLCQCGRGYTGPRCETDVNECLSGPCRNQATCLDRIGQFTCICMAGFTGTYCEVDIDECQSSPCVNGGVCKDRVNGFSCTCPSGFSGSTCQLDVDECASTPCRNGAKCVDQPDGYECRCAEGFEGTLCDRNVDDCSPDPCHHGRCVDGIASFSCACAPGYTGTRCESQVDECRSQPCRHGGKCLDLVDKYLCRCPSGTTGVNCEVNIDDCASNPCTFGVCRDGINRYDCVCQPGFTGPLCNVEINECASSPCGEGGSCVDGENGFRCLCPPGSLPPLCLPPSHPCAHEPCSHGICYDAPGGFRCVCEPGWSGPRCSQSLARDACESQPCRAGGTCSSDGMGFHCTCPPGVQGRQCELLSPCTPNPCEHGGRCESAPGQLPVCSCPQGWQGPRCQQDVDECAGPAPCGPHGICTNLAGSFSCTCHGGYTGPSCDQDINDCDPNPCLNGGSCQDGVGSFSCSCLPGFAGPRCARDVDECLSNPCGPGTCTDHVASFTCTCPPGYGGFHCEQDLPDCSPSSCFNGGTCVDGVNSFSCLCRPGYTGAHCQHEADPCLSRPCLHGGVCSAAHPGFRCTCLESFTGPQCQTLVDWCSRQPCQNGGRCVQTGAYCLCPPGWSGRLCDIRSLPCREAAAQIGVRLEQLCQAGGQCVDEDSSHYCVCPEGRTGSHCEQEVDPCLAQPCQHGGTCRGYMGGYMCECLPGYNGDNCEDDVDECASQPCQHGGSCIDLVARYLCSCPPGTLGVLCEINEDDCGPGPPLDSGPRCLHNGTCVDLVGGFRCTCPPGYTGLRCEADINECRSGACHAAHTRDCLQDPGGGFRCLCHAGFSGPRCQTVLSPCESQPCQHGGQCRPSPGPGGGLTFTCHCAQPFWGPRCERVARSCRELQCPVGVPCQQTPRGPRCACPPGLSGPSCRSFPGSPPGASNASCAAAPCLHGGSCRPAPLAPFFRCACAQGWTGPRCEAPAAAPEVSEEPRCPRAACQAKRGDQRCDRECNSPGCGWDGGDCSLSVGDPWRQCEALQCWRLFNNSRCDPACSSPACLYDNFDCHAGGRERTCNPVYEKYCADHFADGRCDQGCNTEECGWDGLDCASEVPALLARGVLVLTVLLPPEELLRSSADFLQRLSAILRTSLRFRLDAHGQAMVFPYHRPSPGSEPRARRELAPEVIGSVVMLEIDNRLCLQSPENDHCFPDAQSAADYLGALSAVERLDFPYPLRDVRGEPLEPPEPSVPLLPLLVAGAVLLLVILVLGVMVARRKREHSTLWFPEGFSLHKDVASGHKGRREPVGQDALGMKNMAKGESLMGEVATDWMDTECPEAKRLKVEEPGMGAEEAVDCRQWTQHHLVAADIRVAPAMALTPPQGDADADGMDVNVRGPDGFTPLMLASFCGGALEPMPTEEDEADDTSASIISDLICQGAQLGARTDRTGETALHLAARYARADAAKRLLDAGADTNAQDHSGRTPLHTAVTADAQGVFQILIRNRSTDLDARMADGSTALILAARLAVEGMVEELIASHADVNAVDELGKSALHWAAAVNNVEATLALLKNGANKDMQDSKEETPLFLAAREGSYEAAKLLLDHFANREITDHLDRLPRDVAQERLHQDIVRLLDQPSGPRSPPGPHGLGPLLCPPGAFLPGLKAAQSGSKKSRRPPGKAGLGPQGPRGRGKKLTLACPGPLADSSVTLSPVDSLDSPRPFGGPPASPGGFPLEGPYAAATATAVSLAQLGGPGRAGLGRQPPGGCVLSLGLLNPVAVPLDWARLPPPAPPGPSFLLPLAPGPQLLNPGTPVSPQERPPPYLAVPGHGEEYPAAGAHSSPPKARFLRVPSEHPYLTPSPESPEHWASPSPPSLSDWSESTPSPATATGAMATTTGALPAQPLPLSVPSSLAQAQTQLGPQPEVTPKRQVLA
Sequence of Torsin-1A-interacting protein 2 (Homo sapiens) (Q8NFQ8 whole entry, looked up): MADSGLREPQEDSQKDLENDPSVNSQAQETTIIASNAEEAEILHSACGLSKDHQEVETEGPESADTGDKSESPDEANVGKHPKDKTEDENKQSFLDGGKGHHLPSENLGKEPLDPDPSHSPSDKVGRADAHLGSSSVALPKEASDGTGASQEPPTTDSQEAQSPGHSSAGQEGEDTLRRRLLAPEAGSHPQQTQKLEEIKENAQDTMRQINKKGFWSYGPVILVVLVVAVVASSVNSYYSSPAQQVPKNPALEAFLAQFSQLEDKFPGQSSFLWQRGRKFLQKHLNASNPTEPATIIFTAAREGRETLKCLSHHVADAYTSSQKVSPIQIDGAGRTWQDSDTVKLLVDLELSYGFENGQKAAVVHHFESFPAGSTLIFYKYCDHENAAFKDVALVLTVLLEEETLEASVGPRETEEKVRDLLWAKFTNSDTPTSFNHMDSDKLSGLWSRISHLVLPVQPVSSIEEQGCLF
Sequence of Pro-neuregulin-1, membrane-bound isoform (Homo sapiens) (Q02297 whole entry, looked up, the tested form may be a part, canonical isoform): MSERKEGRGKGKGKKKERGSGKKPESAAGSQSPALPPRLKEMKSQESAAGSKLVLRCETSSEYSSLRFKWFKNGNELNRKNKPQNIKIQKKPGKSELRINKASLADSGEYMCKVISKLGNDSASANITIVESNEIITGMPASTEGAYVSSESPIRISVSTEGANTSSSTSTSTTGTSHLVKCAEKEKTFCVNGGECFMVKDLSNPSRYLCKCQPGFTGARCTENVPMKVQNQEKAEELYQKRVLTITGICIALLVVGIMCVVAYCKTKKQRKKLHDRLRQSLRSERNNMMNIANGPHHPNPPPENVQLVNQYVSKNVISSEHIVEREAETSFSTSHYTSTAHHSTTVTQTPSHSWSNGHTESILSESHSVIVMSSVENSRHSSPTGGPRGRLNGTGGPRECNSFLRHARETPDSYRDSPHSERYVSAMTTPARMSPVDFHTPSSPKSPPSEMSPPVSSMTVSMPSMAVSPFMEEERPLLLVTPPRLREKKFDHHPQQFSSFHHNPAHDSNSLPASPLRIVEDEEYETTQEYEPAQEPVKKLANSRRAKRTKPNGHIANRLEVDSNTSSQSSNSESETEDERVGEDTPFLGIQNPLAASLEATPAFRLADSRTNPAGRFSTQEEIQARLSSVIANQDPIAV

SMILES | composite z-score [1] | composite z-score [2] | composite z-score [3] | composite z-score [4] | composite z-score [5] | composite z-score [6] | composite z-score [7] | z-score [8] | composite z-score [9] | composite z-score [10] | composite z-score [11] | z-score [12] | z-score [13] | z-score [14] | composite z-score [15] | z-score [16] | composite z-score [17] | composite z-score [18] | composite z-score [19] | composite z-score [20]
O=C1O[C@H](c2ccccc2)[C@H](c2ccccc2)N2[C@H]1[C@@H](C(=O)NC[C@H](O)c1ccccc1)[C@]1(C(=O)Nc3ccc(C#CC4=CCCCC4)cc31)[C@H]2c1ccc(O)cc1 | 0.84 | 0.891 | 0.146 | 0.962 | 0.671 | 1.4 | 1.16 | 0.733 (inactive) | 0.826 | -0.0618 | 1.55 | 0.896 (inactive) | 0.543 (inactive) | 1.62 (inactive) | 2.59 | 2 (inactive) | -0.0766 | 1.61 | 1.08 | 0.272
CN(C)CCCN1C(=O)[C@@]2(c3ccc([N+](=O)[O-])cc3)CC(=O)N(C3CCCCC3)[C@@H]2c2ccc(CO)cc21 | -0.363 | -0.0124 | -0.107 | 0.251 | 0.166 | -0.483 | -1.19 | 1.19 (inactive) | 0.161 | -0.353 | -0.282 | -1.34 (inactive) | -1.09 (inactive) | -2.61 (inactive) | -0.933 | -1.22 (inactive) | -0.142 | -0.233 | -0.0488 | -0.103
COCCOC(=O)N1C(=O)[C@@]2(c3cc(C#Cc4ccc(OC)cc4)ccc31)[C@H](c1ccc(OCCO)cc1)N1[C@H](c3ccccc3)[C@H](c3ccccc3)OC(=O)[C@H]1[C@@H]2C(=O)N1CCc2cc(OC)c(OC)cc2C1 | -0.327 | 0.514 | 0.0051 | 0.214 | 0.871 | 0.424 | 0.981 | -0.948 (inactive) | 0.225 | 0.232 | 1.56 | 2.81 (inactive) | 1.39 (inactive) | 7.07 (inactive) | 0.434 | 1.56 (inactive) | -0.202 | 1.28 | 1.12 | -0.02
C=CCN1C(=O)[C@]2(Cc3ccccc31)N=C(c1ccc(OCCCO)cc1)O[C@@H]2c1ccccc1 | 0.5 | 0.152 | -0.062 | 0.439 | 1.6 | 0.904 | 1.2 | -2.5 (inactive) | 0.961 | 0.0854 | 1.33 | -2.2 (inactive) | -4.05 (inactive) | 0.259 (inactive) | 2.76 | -2.56 (inactive) | 0.235 | 0.555 | 0.923 | 0.0786
O=C(N1CCCCC1)[C@]1(CCS(=O)(=O)c2ccccc2)N=C(c2ccc(OCCCO)cc2)O[C@@H]1c1ccccc1 | 1.04 | 0.815 | 0.215 | 0.803 | 0.773 | 1.49 | 1.11 | -1.79 (inactive) | 0.636 | 0.0623 | 1.56 | -0.503 (inactive) | -0.282 (inactive) | 5.25 (inactive) | 2.4 | -0.643 (inactive) | 0.568 | 0.115 | 1.11 | 0.244
C=CCOC(=O)[C@H]1[C@@H]2C(=O)O[C@@H](c3ccccc3)[C@@H](c3ccccc3)N2[C@@H](c2ccc(OCCOC(=O)[C@@H]3C[C@@H]4C(=O)NCC(=O)N4[C@@H]3c3ccc(O)cc3)cc2)[C@]12C(=O)Nc1ccc(I)cc12 | -0.321 | 0.335 | 0.0364 | 0.438 | 0.93 | 1.17 | 1.27 | -0.0667 (inactive) | 0.317 | 0.107 | 1.55 | 0.591 (inactive) | 0.0218 (inactive) | 2.48 (inactive) | 2.57 | -0.375 (inactive) | -0.205 | 1.64 | 1.11 | -0.0788
C=CCC(OC(C)=O)[C@@H]1[C@@H](N(Cc2cc3ccccc3o2)C(=O)c2cccc3ccccc23)c2cc(OCCCO)ccc2N1C(=O)Cc1ccc(OC)cc1 (stereo not given in full) | -0.295 | -0.52 | -0.0128 | 0.0939 | 0.0751 | 0.758 | 0.111 | -0.709 (inactive) | -0.0464 | -0.109 | 0.21 | -0.0559 (inactive) | -0.28 (inactive) | 0.351 (inactive) | 1.33 | -0.829 (inactive) | -0.0745 | 0.342 | -0.351 | -0.0967
CCCCCN1CC=CC23O[C@@H]4C=CCCOC(=O)C4[C@H]2C(=O)N(CCCO)[C@@H]3C1=O (stereo not given in full) | 0.0241 | -0.615 | -0.186 | 0.0149 | -0.755 | -0.454 | 0.266 | -0.482 (inactive) | -0.108 | -0.236 | 0.229 | 0.0103 (inactive) | -1.3 (inactive) | -0.506 (inactive) | -0.651 | 2.22 (inactive) | -0.257 | -0.272 | 0.0424 | -0.223
COc1cc2c(cc1O)C(c1ccc(CN3CCCC3)cc1)N(Cc1sc3ccccc3c1Cl)CC2 (stereo not given) | 0.719 | -0.002 | -0.0687 | 0.156 | 0.805 | 0.072 | 1.17 | 0.0314 (inactive) | 1.38 | -0.214 | 1.13 | -1.43 (inactive) | -17.7 (active) | -1.1 (inactive) | 1.93 | 0.504 (inactive) | 0.157 | 0.369 | 0.202 | 0.0475
